A selection: hits, their analogues and other compounds. The true share with any hit is near 3.5%.
TEAD-YAP inh – TEAD-YAP interaction inhibition, primary screen, TEAD-YAP interaction inhibitor project, luminescence, HEK-TIYL cells; 1.4% of 640,000 active; TEAD-Gal4/YAP UAS-luciferase luminescence; inhibition, % at 9.12 µM; in the data active = inhibition above about 32%
GPR151 ag – activators of human GPR151, primary screen, cell-based, PathHunter beta-arrestin, luminescence | G-protein coupled receptor 151 (Homo sapiens), Q8TDV0 | PathHunter beta-arrestin GPR151 cells | activation, % at 11.2 µM | 1% of 650,000 active; in the data active = activation above about 4.9%
FBW7 act – FBW7 E3 ligase activators, primary screen, biochemical, AlphaScreen, human; AID 1259310, 2017; F-box/WD repeat-containing protein 7 (Homo sapiens), Q969H0; 0.13% of 650,000 active; AlphaScreen FBW7–phospho-cyclin E peptide binding, activator screen; normalized activity (activation), % at 26.1 µM; in the data active = normalized activity above about 1.9%;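 also: purified mutant Fbw7 with reduced substrate affinity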
MITF primary – MITF inhibitors, primary screen, biochemical, AlphaScreen, human; 0.91% of 650,000 active; AID 1259374, 2018; Microphthalmia-associated transcription factor (Homo sapiens), O75030; inhibition, % at 2.6 µM; AlphaScreen MITF homodimerization, bead proximity signal; in the data active = inhibition above about 50%
Target sequence (O75030 whole entry, looked up): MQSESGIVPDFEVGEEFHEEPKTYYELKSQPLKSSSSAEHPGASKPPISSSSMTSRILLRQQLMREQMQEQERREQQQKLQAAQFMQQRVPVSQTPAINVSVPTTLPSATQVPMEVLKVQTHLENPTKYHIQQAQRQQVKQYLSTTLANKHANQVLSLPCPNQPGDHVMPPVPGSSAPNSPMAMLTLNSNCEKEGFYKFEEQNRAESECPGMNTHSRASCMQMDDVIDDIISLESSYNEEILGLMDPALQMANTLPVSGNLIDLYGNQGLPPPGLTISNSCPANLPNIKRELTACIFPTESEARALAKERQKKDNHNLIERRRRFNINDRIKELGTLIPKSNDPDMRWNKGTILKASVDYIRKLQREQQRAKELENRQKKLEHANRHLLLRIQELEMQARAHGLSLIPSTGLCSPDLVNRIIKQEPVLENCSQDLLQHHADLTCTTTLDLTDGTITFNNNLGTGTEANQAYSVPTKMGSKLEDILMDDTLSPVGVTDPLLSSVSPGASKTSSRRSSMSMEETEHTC
GPR151 confirm – GPR151 activators, triplicate retest, confirmation, cell-based, PathHunter beta-arrestin, luminescence | GPR151 PathHunter beta-arrestin cells, 90 min; % of EA-reagent control over plate median | 6,700 tested, under 10 active | shares compounds with GPR151 ag | activation, % at 11.2 µM;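 active = mean percent activation across replicates above the confirmation screen cutoff of 4.91%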
GPR119 ag – GPR119 activators in beta-arrestin cells, counter-screen for GPR151 activator project, cell-based, PathHunter beta-arrestin, luminescence, triplicate; shares compounds with GPR151 ag; 90 min; 0 = compound-well median, 100 = enzyme-acceptor control; activation, % at 11.2 µM; 0.3% of 6,700 active;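 active = mean percent activation in the counterscreen above 29.09%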;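 also: counterscreen on off-target GPR119 to flag nonselective hits from the GPR151 activator screen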
Hits are given with their value; – = inactive; · = no result shown; ! = a repeat was not active.

SMILES	TEAD-YAP inh	GPR151 ag	FBW7 act	MITF primary	GPR151 confirm	GPR119 ag
Cc1ccc(C2C(C#N)=C(N)N(N(C)C)C3=C2C(=O)CCC3)cc1 (stereo not given)	–	–	–	–	·	·
COC(=O)c1ccc(NC(=O)CSc2nnc3[nH]c(=O)c(C)c(C)n23)cc1	–	–	–	–	·	·
CCCSc1nnc2c(n1)OC(c1ccc(SC)cc1)Nc1ccccc1-2 (stereo not given)	–	5.6	–	–	–	–
CC(=O)Nc1cc(N2C(=O)C3C4C=CC(C4)C3C2=O)ccc1Cl (stereo not given)	–	–	–	–	·	·
COc1ccc2ccc(OC)c(/C=C3\NC(=O)N(Cc4ccc(Cl)cc4)C3=O)c2c1	–	4.9	–	–	–	–
COC(=O)C(Cc1cc(Cl)ccc1Cl)SC#N (stereo not given)	–	9.7	–	–	–	–
CC(=O)N(C)c1ccccc1NC(=O)CCl	–	8.7	–	–	–	–
CCOC(=O)Cc1csc(SCC(=O)Nc2sc3c(c2C#N)CCC(C)C3)n1 (stereo not given)	–	–	–	–	·	·
COc1ccc(C(N)=O)cc1NC(=O)CC(O)(C(F)(F)F)C(F)(F)F	–	7.3	–	–	–	–
c1ccc(Nc2nc(Nc3cnccn3)nc3c2ncn3-c2ccsc2)cc1	–	–	–	–	·	·
COC(=O)c1nnn(-c2nonc2N)c1C(C)(C)C	–	–	–	–	·	·
O=C(COc1ccccc1)NCc1n[nH]c(=S)n1-c1ccc(Br)cc1	–	–	–	–	·	·
COc1cccc(NC(=O)c2snc3c(=O)[nH]cnc23)c1	–	–	–	–	·	·
CCC(=O)Nc1ccc(NC(=O)/C=C/c2cc(Br)ccc2OC)cc1	–	9.6	–	–	–	–
COc1cc2nc(-c3ccc(C(N)=O)cc3)nc(Nc3ccc(N4CCOCC4)cc3)c2cc1OC	–	–	–	–	·	·
CCCNC(=O)CCc1c(C)nc2cc(-c3ccccc3OC)nn2c1C	–	–	–	–	·	·
C#CCOc1ccc(Cl)cc1C1C2=C(CC(C)(C)CC2=O)N(C)C2=C1C(=O)CC(C)(C)C2	–	5.1	–	–	–	–
COc1cc(-c2cn[nH]c2)cc2c(=O)[nH]c(C3COc4ccc(C)cc4C3)nc12 (stereo not given)	–	5.6	–	–	–	–
COC(=O)C1=C(N)OC2=C(C(=O)CC(C)(C)C2)C1c1cc(Br)ccc1OC (stereo not given)	–	–	–	–	·	·
O=C(Nc1ccc(-c2ccc(N3CCOCC3)nn2)cc1)c1ccc(Cl)cc1	–	–	–	–	·	·
Cc1cccc(CN2CCC(N3CCC[C@H]3CO)CCC2=O)c1 (stereo not given in full)	–	11	–	–	–	–
CCC(C)C1N=C2c3ccccc3N=C(SCC(=O)N3CC(C)CC(C)C3)N2C1=O (stereo not given)	–	12	–	–	–	–
O=C(NCc1n[nH]c(=S)n1-c1ccccc1Cl)c1ccccc1F	–	6.7	–	–	–	–
O=C(Nc1ncc(Cc2cccc(C(F)(F)F)c2)s1)c1cccc([N+](=O)[O-])c1	–	5.1	–	–	–	–
COc1ccccc1NC(=O)N1CCCC1C(=O)NCc1ccccc1F (stereo not given)	–	–	–	–	·	·
SMILES	TEAD-YAP inh	GPR151 ag	FBW7 act	MITF primary	GPR151 confirm	GPR119 ag
O=C1OC(c2ccco2)=N/C1=C\c1cccc(OCc2ccccc2)c1	–	–	–	–	·	·
Cc1cccc2c1[nH]c1nc(N/N=C\c3ccccc3O)nnc12	–	5.0	–	–	–	–
Cc1ccc(C)n1-c1ccc(Cl)cc1C(=O)O	–	7.7	–	70	–	–
CC1(C)OC(=O)N2CCN3C(=O)OC(C)(C)C3(C)C(Br)=C21 (stereo not given)	–	6.0	–	–	–	–
COc1cc(CN2CCNC(=O)C2CC(=O)N(C)Cc2ccno2)cc(OC)c1 (stereo not given)	–	6.1	–	–	–	–
CN(Cc1ccccc1)C(=O)c1ccc2c(=O)n(CCc3ccccc3)c(SCc3cccc([N+](=O)[O-])c3)nc2c1	–	11	–	–	–	–
N#Cc1c(NC(=O)c2ccc(Cl)c(S(=O)(=O)N3CCOCC3)c2)sc2c1CCCC2	–	–	–	–	·	·
CC(C)(C)C(=O)NC1CCN(C(=O)NC2CCCCC2)CC1	–	–	–	–	·	·
O=C(Nc1ccc(Cl)cc1)/C(=C/c1cccc([N+](=O)[O-])c1)NC(=O)C1CCCCC1	–	6.2	–	–	–	–
Cc1ccccc1N/C(SCc1cccc(Br)c1)=C(/C#N)C(=O)NCc1ccco1	–	–	–	–	·	·
CC(C)[C@@H](CO)Nc1ccc2ncc(-c3ccc4[nH]ccc4c3)n2n1	–	–	–	–	·	·
CS(=O)(=O)N(CC(=O)N=Nc1c(O)[nH]c2ccccc12)c1ccc(F)cc1	–	–	–	–	·	·
CCOC(=O)c1ccc(NC(=O)CSc2nnc(NCc3ccccc3)s2)cc1	–	–	–	–	·	·
COc1ccc(NC(=O)c2cc3nc(-c4ccc(F)cc4)cc(C(F)(F)F)n3n2)c(OC)c1	–	–	–	–	·	·
O=C(CN1C(=O)COc2cc(S(=O)(=O)N3CCCCC3)ccc21)NC1CCCCCC1	–	–	–	–	·	·
COCCNC(=O)C1CC(c2ccc(OC)c(OC)c2)=NO1 (stereo not given)	–	–	–	–	·	·
CCOC(=O)CSc1nnc(NC(=O)c2c(-c3ccccc3Cl)noc2C)s1	–	–	–	–	·	·
Cc1cccc(C(C)C)c1NC(=O)CCS(=O)(=O)c1ccc2c(c1)SCC(=O)N2	–	5.5	–	–	–	–
COc1ccc(Cl)cc1NC(=O)CSc1nc(N)cc(N)n1	–	–	–	–	·	·
N#C/C(=C\c1cc(Cl)ccc1O)c1nc2ccccc2[nH]1	–	5.7	–	–	–	–
Cc1cccn2c(CN3CCN(c4ccncc4)CC3)c(C(=O)N3CCCCC3)nc12	–	5.2	–	–	–	–
Cc1cnc(C)c(NC2CCCCNC2=O)n1 (stereo not given)	–	8.0	–	–	–	–
Cc1csc(NC(=O)CSc2nnc(-c3ccccc3F)n2C)n1	–	–	–	–	·	·
O=C(CNC1CCCc2ccccc21)NC12CC3CC(CC(C3)C1)C2 (stereo not given)	–	–	–	–	·	·
CC(C)(C)C(=O)COC(=O)CCC(=O)c1cccs1	–	6.1	–	–	–	–
CCCNc1cc(-c2csc3ccccc23)nc(N)n1	–	–	–	–	·	·
Cc1ccc2nc(N3CCCCC3)c(/C=C3\SC(=S)NC3=O)c(=O)n2c1	–	–	–	–	·	·
CCOc1ccc(-c2nc(-c3ccc([N+](=O)[O-])cc3)no2)cc1OCC	–	–	–	–	·	·

Screens from PubChem BioAssay.
